Results published in ChEMBL document CHEMBL4513216, “Probing the Open Global Health Chemical Diversity Library for Multistage-Active Starting Points for Next-Generation Antimalarials” (ACS Infect Dis, 2020).
The whole screen tested about 69,000 compounds, of which about 8,600 (12%) showed an effect of 50% or more. The sample holds strong results, similar compounds and a random draw of the others, so the mix is not that of the screen.

Tested on: Plasmodium berghei
Assay: Screen against P. berghei liver stage (PbLuc), transformed with Luciferase, at 10uM
Format: functional, HepG2
Conditions: tested at 10 uM

Row | SMILES | INHIBITION [%]
1 | COc1c(Br)c(CC2CC(CO)=NO2)c(OC)c2c1OCO2 (stereo unspecified) | 22.6
2 | COc1ccccc1/C=C/CNCC1CCc2nncn2C1 (stereo unspecified) | 38
3 | Cc1nc(CN(C)c2nccc(N(C)C)n2)cs1 | 51.5
4 | CN(C)c1cc(C(=O)N2CCCN(Cc3nccn3C)CC2)ccn1 | 29.2
5 | CC(=O)Nc1ccc(OCc2noc(C(=O)N3CCCCCC3)n2)cc1 | 64.7
6 | CC(C)CN1C(=O)C2(CCN(Cc3ccoc3)C2)c2ccccc21 (stereo unspecified) | 23.3
7 | Cc1ccsc1C(O)CNC(=O)Cc1ccc(S(=O)(=O)C(C)C)cc1 (stereo unspecified) | 25.3
8 | OC1CCN(c2ccnc(NCCc3ccccc3Cl)n2)CC1 | 39.1
9 | Cc1cccc(S(=O)(=O)N2CC[C@H]3CO[C@H](CN(C)C)[C@H]3C2)c1 | -1.55
10 | CC(=O)c1ccc(CN2CCCC23CCN(c2ccccn2)CC3)cc1 | 49.9
11 | Cc1cc(C)n(C2CCCN(C(=O)CCc3nccs3)C2)n1 (stereo unspecified) | 21.6
12 | Cc1cccc(CN2C[C@@H]3OCCN(c4ccnc(N(C)C)n4)[C@@H]3C2)c1 | 77.5
13 | OC(CNC1CCOCC1)c1cccc(OCc2ccccc2)c1 (stereo unspecified) | 46.1
14 | CC(C)=CCC1(C(=O)O)CCCN(CCC(=O)NC2CC2)C1 (stereo unspecified) | 61.8
15 | c1nc(N2CCCCC2Cn2cncn2)c2sccc2n1 (stereo unspecified) | 6.65
16 | CCn1ccnc1CNc1nccc(-c2cn(C)nc2C)n1 | -67.9
17 | CC(C)NC(=O)CC1(Cn2cnnn2)CCCCC1 | 35.8
18 | CS(=O)(=O)NCC1CCCN(C(=O)Nc2cccc3ccccc23)C1 (stereo unspecified) | -31.3
19 | COc1nn(C)c2c1CCCN(C(=O)c1ccsc1)C2 | -15.7
20 | O=C(NCCSc1ccccc1)[C@H]1CNC[C@H](C(=O)N2CCOCC2)C1 | 11.2
21 | Cc1cn2nc(N3CCN(Cc4cc(C)on4)CC3)sc2n1 | 7.08
22 | CCn1ccnc1CN1CCN(CC(=O)NC(=O)NC2CC2)CC1 | -3.95

Row | SMILES | INHIBITION [%]
23 | CC(=O)c1c(F)cccc1N1CCC(Cc2cccnc2)CC1 | 83.4
24 | c1ccc(Cc2nc(CNC3CCC4(CCNCC4)CC3)no2)cc1 | 53.7
25 | CCn1ncc2c1C(COC)N(C(=O)Cc1cccs1)CC2 (stereo unspecified) | 25.8
26 | Cn1nc2c(cc1=O)CN(Cc1nc(-c3ccco3)no1)CC2 | -7.31
27 | CC(C)CC1CC(=O)Nc2c1cnn2Cc1ccco1 (stereo unspecified) | 50.2
28 | COCc1noc(-c2ccc(N(C)Cc3c(C)n[nH]c3C)nc2)n1 | 56.9
29 | O=C(Cn1cccc1)NCC1CCN(Cc2cc3ccccc3[nH]2)C1 (stereo unspecified) | 46.7
30 | CCS(=O)(=O)NC(CCSC)C(=O)Nc1cccc(C)c1C (stereo unspecified) | 26.9
31 | Cc1sc(Oc2ccccc2Cl)nc1C(=O)O | 18.14
32 | CNC(=O)COC1COC2(CCN(Cc3cccnc3OC)CC2)C1 (stereo unspecified) | 40.5
33 | Cc1cc(CN2CCc3cncnc3C2)no1 | 23.9
34 | CC(=O)N1CC(C)CN(Cc2ccon2)c2ccccc21 (stereo unspecified) | 18
35 | Cn1cc(C2CC(=O)NC23CCN(C(=O)c2cccnc2)CC3)cn1 (stereo unspecified) | 33.4
36 | CCS(=O)(=O)N1C[C@@H](O)[C@H](N2CCc3ccccc3C2)C1 | 9.98
37 | Cc1noc(C)c1-c1ccnc(C2CCN(C3CCOCC3)CC2)c1 | 24.4
38 | Cn1c(CN2CCCC(c3noc(C4CC4)n3)C2)cc(=O)n(C)c1=O (stereo unspecified) | -50.5
39 | CCN1C[C@H]2[C@@H](C1)N(S(=O)(=O)c1ccccc1F)CC[C@H]2OC | 32.2
40 | Cn1c(=O)c2sccc2n(Cc2ccccc2)c1=O | 36.8
41 | C=c1occc1=C1NN=C2SC(C#N)C(N)=NN21 (stereo unspecified) | -14.8
42 | CC(C)Nc1ncnc2c1CCN(C(=O)c1ccc[nH]1)CC2 | 70.7
43 | CN(C)C(=O)C1(Oc2ccc(Cl)cc2)CCNCC1 | 1.79
44 | O=C(Cc1ccc(-n2cnnn2)cc1)Nc1cnn(CC(F)F)c1 | 42.6

Row | SMILES | INHIBITION [%]
45 | O=C(C1CCCCN1Cc1nccn1CC(F)(F)F)N1CCCC1 (stereo unspecified) | 58.9
46 | CCN(CC)CC1CN(CCc2ccccc2)Cc2nccn2C1 (stereo unspecified) | 0.139
47 | Cc1cc(C)n(-c2ccc(N3CCC(O)CC3)nc2)n1 | 50.5
48 | Cc1nc(CN2CCCC2Cn2cncn2)no1 (stereo unspecified) | 34.95
49 | Cc1ncc2c(n1)CCCC2NC(=O)c1ccccc1Cn1cncn1 (stereo unspecified) | 64
50 | CCC(C)N1Cc2c(C(=O)N3CCOCC3)nn(C)c2C1 (stereo unspecified) | 19.5
51 | O=c1cc(N2CCNCC2)cnn1CCCn1cccn1 | 49.9
52 | CSc1ncccc1C(=O)Nc1ccc(Cn2ccccc2=O)cc1 | 9.16
53 | CCOc1ncccc1C(=O)N1CCCC1c1c(C)nn(C)c1Cl (stereo unspecified) | -19.9
54 | O=C(COc1cccc(Cl)c1)N1CCOCC1c1ncon1 (stereo unspecified) | 7.12
55 | COCCC(=O)N1C[C@@H](O)[C@H](N2CCN(c3ccccc3)CC2)C1 | 16.5
56 | COCCC1(CNC(=O)Nc2ccc(-n3ccnn3)cc2)CCC1 | -12.2
57 | O=C(c1ccc(F)cc1F)N(CC(F)(F)F)C1CCOCC1 | 3.04
58 | CCN1CC(C(=O)N2CCc3cc(C(N)=O)n(C)c3C2)CCC1=O (stereo unspecified) | 54.5
59 | CS(=O)(=O)N1CCOCC2(CCN(C(=O)c3ccncc3)CC2)C1 | 19.5
60 | CCOCc1cnc2n1CCN(C(=O)Cc1ccco1)C2C (stereo unspecified) | 10.5
61 | Cn1ncc2c1C(COCC1CC1)CN(Cc1ccsc1)C2 (stereo unspecified) | 4.57
62 | COc1nn(C)c2c1CCCN(C(=O)c1cccn1C)C2 | 8.67
63 | COCC(O)CNc1ccc(C#N)cc1C(F)(F)F (stereo unspecified) | 77.7
64 | CN1CCN(Cc2nnc(C3CCN(C(CO)CO)CC3)n2C)CC1 | 62.9
65 | O=C(NCc1nncn1-c1ccccc1)C1CCCC1 | 11.9
66 | COCC(C)(O)CNC(=O)c1cc(-c2ccc(F)cc2)nn1C (stereo unspecified) | -89.3
